# This is a sample that favours compounds with a hit; in the whole collection about 4% have one here.
# Peg3 promoter: Peg3 promoter-driven luciferase inhibitors, primary screen, cell-based, HeLa, luciferase luminescence; HeLa PEG-Prom luciferase reporter, overnight; 360,000 compounds, 1.7% hits; inhibition, % at 20 µM;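 active means inhibition of at least 50% at 20 µM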
# HIF-2a block: HIF-2a reporter inhibitors, primary screen, luminescence, 786-0 RCC cells; 786-0 RCC cells HIF-2a reporter, luciferase luminescence, overnight; inhibition, % at 18.8 µM; 360,000 compounds, 0.72% hits; AID 624352, 2012;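 active means inhibition of the luminescence signal of 40% or more relative to plate controls, in a single-dose primary screen at 18.75 µM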
# TROY NFkB inh: inhibitors of TROY-driven NF-kB signaling, primary screen, Q293 LMP1-TROYcd cells, NF-kB luciferase, uHTS | inhibition, % at 10 µM | Q293 LMP1-TROYcd NF-kB luciferase reporter, 4 h | 360,000 compounds, 0.98% hits | AID 1347056, 2019;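 active means compounds whose plate-normalised and pattern-corrected inhibition of the luciferase reporter signal at the single screening dose is 50% or more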
# TWEAK-Fn14 inh: inhibitors of TWEAK-Fn14 signaling, primary screen, luciferase reporter cells, uHTS. inhibition, % at 10 µM. TWEAK-stimulated Fn14 reporter cells, luciferase luminescence, 8 h. AID 1159606, 2016. 360,000 compounds, 2% hits; in the data active means inhibition above about 50%
# CF NFkB inh: inhibitors of PAF-induced NF-kB signaling, primary screen, cell-based, GFP fluorescence, uHTS. KKLEB NF-kB-GFP reporter, GFP fluorescence overnight. inhibition, % at 5 µM. 360,000 compounds, 0.86% hits;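 active means at least 50% inhibition at 5 µM, scaled per plate between neutral and stimulator controls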;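 further: PAF is a Pseudomonas aeruginosa culture filtrate used as stimulus; plate controls were PAF-stimulated DMSO wells for no effect and unstimulated DMSO wells for full effect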
# KKLEB cytotox: cytotoxicity in KKLEB CF airway cells, primary screen, cytotoxicity control for CF NF-kB inhibitor project, cell-based, uHTS, fluorescence assay plates. KKLEB CF airway cells viability, ATPlite luminescence, overnight; hits give low values; cells stimulated with P. aeruginosa culture filtrate. activity change (cytotoxicity), % at 5 µM. 360,000 compounds, 0.36% hits;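 active means corrected activity change at or below -50% at 5 µM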
# * marks the source's active call; other numbers are inactive results; . = not tested or not shown.
SMILES,Peg3 promoter,HIF-2a block,TROY NFkB inh,TWEAK-Fn14 inh,CF NFkB inh,KKLEB cytotox
O=C(COC(=O)c1ccc2c(c1)OCCO2)Nc1cccc(S(=O)(=O)N2CCOCC2)c1,-8,13,56*,26,-1,11
O=C(O)c1ccc(N=Nc2c(O)[nH]c3ccc(Br)cc23)cc1,-156,-293,-26,30,-5,13
CC(=O)Oc1ccc(/C=C2/SC(=S)N(Cc3ccccc3)C2=O)cc1,-3,9,-31,17,8,0
O=S(=O)(c1ccc(Cl)c(NC(=S)N/N=C/c2ccc(O)cc2)c1)N1CCOCC1,44,-36,19,58*,-38,17
COc1ccc(-c2ccc(CO)o2)cc1N,-58,-88,0,10,-4,-17
Cc1csc(SCC(=O)Nc2cc(F)ccc2C)n1,2,7,-10,-7,-10,6
COc1ccc(C(=O)CSc2nnc(CNc3ccc(C)cc3C)o2)cc1,-3,-8,-16,2,21,0
O=C(NCc1cccnc1)c1cc(C2CCCN(C(=O)c3ccc4c(c3)CCO4)C2)on1 (configuration not stated),6,13,3,-10,-21,-2
CC(=O)c1cccc(OCC(O)CNCCc2ccc(Cl)cc2)c1 (configuration not stated),-10,12,0,-22,-18,-3
Cc1csc2ncnc(N3CCN(S(=O)(=O)c4cccc(C(F)(F)F)c4)CC3)c12,10,25,43,44,-6,5
O=C1C2C3C=CC(C4CC34)C2C(=O)N1/N=C/c1ccc([N+](=O)[O-])o1 (configuration not stated),23,-6,20,90*,4,-2
C=CCNc1nc(NCc2ccc(NC(C)=O)cc2)c2sc(-c3ccccc3)cc2n1,-116,-63,-91,-269,-7,-60*
COc1ccc(C2=CSC3=NCCN23)cc1Cl,11,13,0,-14,-3,-1
Cc1nc(S/C(=C\c2ccc(OCc3ccccc3Cl)cc2)C(=O)O)n[nH]1,-12,1,.,83*,29,2
Cc1ccc(C(=O)CCS(=O)(=O)c2ccc(Cl)cc2)cc1,29,33,-2,8,3,4
Cc1ccnc(NC(=O)COc2ccccc2[N+](=O)[O-])c1,-125,-45,7,51*,-19,-3
O=C(NNc1ccccc1[N+](=O)[O-])Nc1ccc(Cl)c(Cl)c1,-9,1,55*,39,22,19
COc1ccc2nc3cc(Cl)ccc3c(C#N)c2c1,-15,-41,-44,-24,-27,10
CCCCC(CCC(=O)O)(C(=O)OCC)c1csc(N)n1 (configuration not stated),3,11,.,73*,8,-1
NS(=O)(=O)c1ccc(CCNc2ccn3nc(-c4cccc(C(F)(F)F)c4)cc3n2)cc1,41,-87,66*,80*,6,-17
Cc1ccc(C)c(NC(=O)Cn2nnc(-c3ccc(N4CCOCC4)cc3)n2)c1,-18,6,-18,-29,25,-27
COc1cccc(C(=O)Nc2ccc(S(=O)(=O)N3CCCCC3)cc2)c1OC,5,-4,5,-2,4,-10
Cc1ccc(C)c(N(CC(=O)NN=C2CCCCCCC2)S(C)(=O)=O)c1,7,12,2,6,8,2
COc1ccccc1-c1cc(C(F)(F)F)nc(N2CCCCC2)n1,3,5,4,-6,6,-5
CCOC(=O)N1CCN(S(=O)(=O)c2ccc(C(=O)Nc3nc4c(s3)CC(C)CC4)cc2)CC1 (configuration not stated),34,1,5,-12,38,-62*
SMILES,Peg3 promoter,HIF-2a block,TROY NFkB inh,TWEAK-Fn14 inh,CF NFkB inh,KKLEB cytotox
CCSc1ccc2c(c1)N(CCCN1CCN(C)CC1)c1ccccc1S2,57*,-4,0,-14,-18,16
OC[C@@H]1CN(Cc2ccc(-c3ccccc3)cc2)C[C@H](n2cnc3c(NC4CCC4)ncnc32)O1,8,-5,36,59*,2,-6
CC(C)(C)c1ccc(OCCOc2ccc(C(C)(C)C)cc2NC=O)c(NC=O)c1,20,24,51*,26,11,-6
CCN1C(=O)/C(=C/C=C2/SCCN2C)SC1=S,-108,-100,29,68*,-13,8
CC(=O)c1cnc2scnn2c1=O,-1,7,-6,4,-3,-12
O=C(N1CCCCC1)N1CCN(C(c2ccccc2)c2ccccc2)CC1,19,17,-14,27,7,12
C/C(=N\NC(=O)C(c1ccccc1)c1ccccc1)c1ccccn1,97*,34,-24,57*,15,-9
CCCCCCCCNCCS(=O)(=O)NCc1ccccc1,64*,-7,10,-30,6,-29
CCCN(CC(=O)Nc1ccccc1OC)C(=O)CNC(=O)c1ccc(C)s1,3,1,-7,3,-6,-7
Cc1ccccc1N(CC(=O)NC1CCCCC1)C(=O)CCCC(=O)Nc1ccccn1,-2,12,8,-1,0,-22
O=C(NC(=Nc1nc2ccccc2o1)NC(=O)c1ccccc1)c1ccccc1,-95,-186,-66,-16,-20,8
Cc1ccc(NC(=O)CCN2C(=O)c3ccccc3Sc3ncccc32)cc1,-12,-10,-26,16,13,13
O=C(Nc1ccc2c(c1)CCC2)c1ccc(F)cc1,-203,-179,-48,20,10,-7
CCCNC(=O)CSCc1nc(-c2ccc(SC)cc2)oc1C,-38,-96,-19,-4,-21,6
COc1ccccc1OS(=O)(=O)c1ccc(NC(C)=O)cc1,2,3,18,29,-8,17
CC(C)CC(N)c1csc(NC(=O)NCCc2ccccc2)n1 (configuration not stated),25,9,1,-11,-18,9
COc1ccc(N=C2S/C(=C\c3ccc(OC(C)C(=O)O)c(OC)c3)C(=O)N2CCc2c[nH]c3ccccc23)cc1 (configuration not stated),5,17,54*,39,17,-6
OC1CC2CCC(C1)N2CCCN1c2ccccc2Sc2ccc(Cl)cc21 (configuration not stated),105*,-17,-6,-4,38,-5
Cc1c(C(=O)NCc2cccnc2)oc2ccc(S(=O)(=O)N3CCC4(CC3)OCCO4)cc12,27,12,1,-17,-5,4
COc1cc(-c2noc(C)c2-c2ccc3[nH]ccc3c2)cc(OC)c1OC,-24,-9,12,56*,-22,-4
